hgDAF12 agonist = H. glycines DAF-12 receptor agonists, primary screen, cell-based, luminescence, HEK293, GAL4 fusion, UAS-luciferase | Nuclear hormone receptor DAF-12 (Heterodera glycines), GAL4 fusion | HEK293 GAL4-hgDAF12 UAS-luciferase reporter, agonist luminescence; normalized to butyrate control | activation, % at 6.8 µM | hit rate 1.8% among 370,000 | AID 687014, 2013;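 active means activation above a cutoff set at the mean of all screened compounds plus 3 SD, cut at about 10% in these data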
ssDAF-12 act = S. stercoralis DAF-12 nuclear receptor activators, primary screen, cell-based, luminescence, HEK293, GRIP1 co-expression, lit1-tk-luc; Nuclear hormone receptor DAF-12 (Strongyloides stercoralis); HEK293 ssDAF-12/GRIP1 lit1-tk-luc reporter; % of 3 µM dafachronic acid response; activation, % at 6.8 µM; hit rate 1% among 370,000; AID 652126, 2013;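 active means activation above the mean over all tested compounds plus 3 SD, cut at about 0.9% in these data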
DAX1 inh-1 = DAX1 (NR0B1) inhibitors, primary screen, cell-based, HEK293, Gal4-DAX1, luciferase luminescence | AID 504766, 2011 | inhibition, % at 6.75 µM | Nuclear receptor subfamily 0 group B member 1 (Homo sapiens), P51843 | hit rate 0.99% among 340,000 | HEK293 Gal4-DAX1 luciferase reporter;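 active means inhibition above the mean over all tested compounds plus 3 SD, cut at about 4.2% in these data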;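 further: inhibition shows as a rise in luminescence from relieved DAX1 repression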
Target sequence (P51843 207-470 limits assumed): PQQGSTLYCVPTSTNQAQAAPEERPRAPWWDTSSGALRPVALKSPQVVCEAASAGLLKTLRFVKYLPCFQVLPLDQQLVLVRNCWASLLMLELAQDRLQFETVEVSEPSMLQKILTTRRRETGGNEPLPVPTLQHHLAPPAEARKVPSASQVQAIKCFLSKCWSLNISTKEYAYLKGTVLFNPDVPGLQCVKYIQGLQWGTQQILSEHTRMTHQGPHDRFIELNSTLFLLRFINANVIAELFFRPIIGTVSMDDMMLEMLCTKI
AHR activator = AHR activators, primary screen, cell-based, luminescence, luciferase reporter, human. hit rate 2.5% among 320,000. activation, % at 5 µM. AHR-responsive luciferase reporter cells. AID 2796, 2010; in the data active means activation above about 47%
hcDAF12 agonist = H. contortus DAF-12 nuclear receptor activators, primary screen, cell-based, luminescence, HEK293, lit1-tk-luc reporter; HEK293 hcDAF-12 lit1-tk-luc reporter; 0% DMSO, 100% Δ7-dafachronic acid; AID 652067, 2013; activation, % at 6.8 µM; hit rate 1.4% among 370,000;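 active means activation above the mean of all tested compounds plus 3 SD, cut at about 5.5% in these data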
DAX1 inh-2 = DAX1 (NR0B1) inhibitors on StAR promoter, primary screen, cell-based, luminescence, SF-1 (NR5A1), full-length DAX-1. HEK293T StAR-luciferase reporter, SF-1/DAX-1 repression relief. inhibition, % at 6.8 µM. hit rate 1.1% among 370,000. AID 652010, 2013;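 active means inhibition above the mean over all tested compounds plus 3 SD, cut at about 3.6% in these data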;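 further: higher inhibition means more luminescence from relief of DAX-1 repression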
LXR ag = LXR agonists, Gal4 luciferase reporter, confirmation, counter-screen for hcDAF-12 agonist project, cell-based, luminescence, HEK293, H. contortus campaign; shares compounds with hcDAF12 agonist; HEK293 Gal4-LXR tk-luc reporter, 24 h; normalized: DMSO 0%, positive control 100%; activation, % at 6.8 µM; 3,400 tested, under 10 active;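 active means mean percent activation of the reporter above a cutoff set as the average over tested compounds plus their standard deviation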
hcDAF12 conf = H. contortus DAF-12 receptor agonists, confirmation, cell-based, luminescence, HEK293, lit1-tk-luc, triplicate; shares compounds with hcDAF12 agonist; HEK293 hcDAF-12 lit1-tk-luc reporter; % of Δ7-dafachronic acid response; activation, % at 6.8 µM; hit rate 61% among 3,400;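 active means mean activation across triplicate tests above the threshold derived from the earlier primary screen, cut at about 5.5% in these data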
Of the large screens only hits and unclear results are named; the others gave an inactive call (follow-up assays come after a bar, where shown). The list is not random: actives were taken first. Their share in the collection is about 5.7%.

O=C(O)CN1C(=O)/C(=C/c2ccccc2Cl)Oc2ccccc21	none
C/C(=N\OCc1cccc(C(=O)O)c1)c1ccc(Cl)cc1	hgDAF12 agonist 13, hcDAF12 agonist 8.8 (no result: DAX1 inh-1) | LXR ag inactive | hcDAF12 conf inactive
O=C(O)c1cc(N/N=C/c2c[nH]c3ccccc23)ccc1Cl	ssDAF-12 act 3.2, AHR activator 58, hcDAF12 agonist 8.6 | LXR ag inactive | hcDAF12 conf 10
CCOC(=O)c1cn[nH]c1NC(=S)Nc1ccc(Cl)cc1	hcDAF12 agonist 7.9 (no result: DAX1 inh-1) | LXR ag inactive | hcDAF12 conf 10
COc1ccc(OC)c(NC(=O)COC(=O)/C=C/c2ccccc2Cl)c1	hcDAF12 agonist 7.1 | LXR ag inactive | hcDAF12 conf inactive
COCCCNc1nc2c(-c3ccc(C)cc3)nnn2c2ccccc12	hgDAF12 agonist 12, ssDAF-12 act 3.6, hcDAF12 agonist 8.0 | LXR ag inactive | hcDAF12 conf 8.0
CCOC(=O)Cc1nn[nH]n1	none
Cc1nc2cc(CO)ccc2n1C	none
CC1CCN(C(=O)CSc2nnc(-c3ccco3)o2)CC1	none
COc1cc2c(c(Br)c1N)-c1cc(Br)c(N)cc1C2=O	hcDAF12 agonist 6.9 (no result: AHR activator) | LXR ag inactive | hcDAF12 conf 8.8
Clc1ccccc1-c1ccc(/C=N/Nc2nncc(-c3ccccc3)n2)o1	hcDAF12 agonist 10 | LXR ag inactive | hcDAF12 conf inactive
CN(C)c1ccc(P(=O)(Nc2ccc([N+](=O)[O-])cc2)N2CCOCC2)c(NC(=O)c2cccs2)c1 (stereo not given)	hcDAF12 agonist 8.0 | LXR ag inactive | hcDAF12 conf inactive
O=[N+]([O-])c1ccc(-c2ccc(S(=O)(=O)N3CCOCC3)cc2)cc1	DAX1 inh-1 4.5, hcDAF12 agonist 6.6 | LXR ag inactive | hcDAF12 conf inactive
CCOc1ccc(NC(=O)CSc2nc3c([nH]c4ccccc43)c(=O)n2C)cc1	hcDAF12 agonist 9.8 | LXR ag inactive | hcDAF12 conf 6.2
O=C(NC(=S)NCCc1ccccn1)c1ccco1	none
C/C(=N/NC(=O)c1ccncc1)c1ccc(NC(=O)c2ccccc2)cc1	none (no result: AHR activator)
C(=N\Nc1ccccc1)/c1nc2ccccc2s1	hgDAF12 agonist 24, ssDAF-12 act 3.8, DAX1 inh-1 4.8, AHR activator 69, hcDAF12 agonist 18 | LXR ag inactive | hcDAF12 conf 23
COc1cccc(CC(=O)OCC(=O)NCCc2ccc(F)cc2)c1	none
COCc1c(C(=O)Nc2nc(C)cs2)oc2ccccc12	hcDAF12 agonist 6.8 | LXR ag inactive | hcDAF12 conf 5.7
COc1cccc(C2c3[nH]c4ccccc4c3C[C@H]3C(=O)N(c4ccccc4C(=O)N4CCCC4C(=O)O)C(=O)N23)c1 (stereo not given in full)	hcDAF12 agonist 12.3 | LXR ag inactive | hcDAF12 conf inactive
Oc1ccccc1-c1n[nH]c(-c2ccccc2O)n1	hgDAF12 agonist 13, ssDAF-12 act 1.4, hcDAF12 agonist 7.1 (no result: AHR activator) | LXR ag inactive | hcDAF12 conf 9.6
Nc1nc2ncccn2c1-c1ccc(C(F)(F)F)cc1	hcDAF12 agonist 6.9 (no result: DAX1 inh-1, AHR activator) | LXR ag inactive | hcDAF12 conf inactive
CN(/N=C/c1ccc2c(c1)OCO2)c1ccccc1	hgDAF12 agonist 11, hcDAF12 agonist 9.1 | LXR ag inactive | hcDAF12 conf inactive
O=[N+]([O-])c1ccccc1-c1ccc(C(=S)N2CCCCC2)o1	hcDAF12 agonist 6.8 | LXR ag inactive | hcDAF12 conf 7.0
C[C@@H]1CN(C(=O)OC(C)(C)C)CCN1c1ccc(N2CCN(Cc3ccccc3)[C@@H](C)C2)c(C#N)c1	none (no result: DAX1 inh-1, AHR activator)
COc1ccc(OC)c(C(=O)Nc2c(O)ccc3ccccc23)c1	hcDAF12 agonist 7.0 | LXR ag inactive | hcDAF12 conf 6.1
CCn1c2ccccc2c2cc(NC(=O)CSc3nnc(-c4ccc(OC)c(OC)c4)n3N)ccc21	none
CC(C)(C)C(=O)N1CCN(c2ccc3c(c2)C2CC3CCN2C(=O)OCc2ccccc2)CC1 (stereo not given)	none (no result: DAX1 inh-1, AHR activator)
CCN(c1cccc(C)c1)C(C(=O)Nc1ccc(OC)cc1)c1cc2c(cc1[N+](=O)[O-])OCO2 (stereo not given)	none
Cc1occc1C(=O)N=Nc1c(O)n(C)c2ccccc12	hgDAF12 agonist 17, ssDAF-12 act 1.0, hcDAF12 agonist 15 | LXR ag inactive | hcDAF12 conf 15
Cc1c(C=O)c2ccccc2n1CC(=O)N1CCc2ccccc2C1	none
COc1cccc2c1CCc1c-2nc2ccccc2c1C(=O)O	hgDAF12 agonist 12, hcDAF12 agonist 8.4 | LXR ag inactive | hcDAF12 conf 7.8
O=C(NCCc1cccs1)c1ccc(Cl)cc1	hgDAF12 agonist 11, hcDAF12 agonist 7.6 | LXR ag inactive | hcDAF12 conf inactive
Cc1cccc2c3nc4ccccc4nc3n(C)c12	AHR activator 69, hcDAF12 agonist 6.7 | LXR ag inactive | hcDAF12 conf 11
O=C(O)CCNc1nc(-c2ccccc2)nc2ccccc12	none
C=CCSc1cc(C)nc2c(-c3ccccc3)cnn12	hgDAF12 agonist 12, ssDAF-12 act 2.9, DAX1 inh-1 4.9, AHR activator 99, hcDAF12 agonist 12 | LXR ag inactive | hcDAF12 conf 6.9
Cn1c(SCC(=O)Nc2cccc(F)c2)nc2c([nH]c3ccccc32)c1=O	hcDAF12 agonist 6.7 | LXR ag inactive | hcDAF12 conf inactive
O=C(Nc1cccc(-c2nc3ccccc3s2)c1)C1=COCCO1	none
Oc1ccc2c(ccc3[nH]cnc32)c1	none
